# Data reported in PubChem BioAssay AID588397 (National Center for Advancing Translational Sciences (NCATS), 2011).
# Where “and” joins values, the source holds several entries; their conditions need not be identical. Equal values may be shown once. Hit rate of the full screen: of about 1,300 compounds, about 1,000 (77%) were called active. Roughly 7% stayed inconclusive and do not appear here. So high a share suggests a set chosen from earlier hits. The list shows a part of the results. A number with no mark means an inactive call. Calls come from the whole dose curve; as a rule, active = well fitted inhibition curve with a large enough effect; inconclusive = small, poorly fitted or top-dose-only effect; inactive = no such curve, though single readings can be large or run the other way.
# Assay: qHTS of small molecules that selectively kill Giardia lamblia: Hit Validation.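 Note: viability measured as ATP content by luminescence so killing lowers signal; nearly all actives have a fitted effect of over 65% in size.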
# Conditions: Giardia lamblia trophozoite viability, dose-response; series mostly up to 38.3 µM; activity change, negative = killing: at the top concentration
# Summary of the method: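 Luminescent ATP signal served as the viability read-out, measured 15-30 min after adding ATP detection reagent to trophozoites that had been incubated with compounds for 48 hrs at 37 deg C anaerobically at 100 cells/well.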
# % is set by controls: 0 for no effect and ±100 for the full control effect; potency is the fitted concentration of half-maximal effect.
SMILES,Potency,"activity change, negative = killing [%]"
O=C(c1ccco1)N1CCN(Cc2cc(=O)c(OCc3ccc([N+](=O)[O-])cc3)co2)CC1,0.183 µM (active),–
O=C(COc1cccnc1[N+](=O)[O-])Nc1ccc2c(c1)OC(F)(F)O2,5.79 µM (active),–
O=[N+]([O-])c1nn(-c2ccccc2)n(O)c1=NCCc1ccccc1,3.26 µM (active),–
Cc1cc(NC(=O)c2ccc3c(c2)OCCO3)no1,1.16 µM (active),–
CC(=O)NC(Cc1ccc(F)cc1)C(=O)NC1CCN(c2ncccc2[N+](=O)[O-])CC1 (stereo unspecified),1.83 µM (active),–
O=C(Cc1ccc(-n2c(=O)c3sccc3n(CC(=O)Nc3ccccc3)c2=O)cc1)NCc1ccco1,–,15
CCN(CC(=O)NCc1cccs1)C(=O)c1ccc([N+](=O)[O-])o1,0.41 µM (active),–
Cc1ccc(/C=N/Nc2ccnc3cc(Cl)ccc23)c(C)c1,0.365 µM (active),–
COc1ccc(-c2ncn(CCC#N)c2[N+](=O)[O-])cc1,0.206 µM (active),–
CCN(CC)C(=O)Cn1cc([N+](=O)[O-])cc1[N+](=O)[O-],0.46 µM (active),–
CCc1ccccc1NC(=O)CSc1ccsc1[N+](=O)[O-],2.31 µM (active),–
CCN1CCN(Cc2ccc(NC(=O)Nc3ccccc3)cc2)CC1,9.18 µM (active),–
CCOc1cc(C=O)ccc1OCCn1c([N+](=O)[O-])cnc1C,0.65 µM (active),–
O=C(Cn1cnc2c(OCc3ccccc3)ncnc21)NCCCc1ccccc1,–,-15
CC(=O)NCCNC(=O)c1ccc(CSc2ccc(Cl)cc2)cc1,–,-13.7
O=[N+]([O-])c1ccc(/C=C/C2=NN(c3ccccc3)C(c3ccco3)C2)o1 (stereo unspecified),0.115 µM (active),–
CS(=O)(=O)N1CCN(c2ccc([N+](=O)[O-])c3cccnc23)CC1,1.03 µM (active),–
Cc1ccc2nc(N/N=C\c3ccc([N+](=O)[O-])o3)nc(-c3ccccc3)c2c1,0.46 µM (active),–
CC(=O)CSc1ccc(-c2nc3cc(C)c(C)cc3[nH]2)cn1,2.05 µM (active),–
O=C(CSc1nnc(NC(=O)c2ccccc2)s1)NCc1ccco1,4.6 µM (active),–
O=C1S/C(=C\c2ccc(O)c([N+](=O)[O-])c2)C(=O)N1c1ccccc1Cl,1.63 µM (active),–
COC(=O)N/N=C/c1ccc([N+](=O)[O-])s1,4.1 µM (active),–

SMILES,Potency,"activity change, negative = killing [%]"
NCCCn1c(C(=O)c2ccc(Cl)cc2)c2ccc([N+](=O)[O-])cc2[n+]1[O-],3.26 µM (active),–
COc1ccc(-c2cc3ccccc3oc2=O)cc1NC(=O)c1ccc([N+](=O)[O-])o1,0.729 µM (active),–
Cc1ccc([N+](=O)[O-])cc1NC(=O)C1CCN(S(C)(=O)=O)CC1,–,-23.7
O=C(/C=C/c1cccnc1)/C=C/c1cccnc1,18.3 µM (active),–
O=C1CSC(c2ccc(F)cc2)N1c1c(F)cccc1F (stereo unspecified),–,-0.629
O=C(Nc1ccccc1N1CCN(C(=O)c2ccccc2)CC1)c1ccc([N+](=O)[O-])o1,0.818 µM (active),–
CCOC(=O)c1cc([N+](=O)[O-])sc1NC(=O)CC,1.03 µM (active),–
O=C(Nc1c(Cl)ccc2nsnc12)c1ccc([N+](=O)[O-])o1,1.3 µM (active),–
Cc1cc(=O)oc2cc(O)c(N=Nc3ccccc3)cc12,1.03 µM (active),–
O=C(C1=C(c2ccccc2)C(=O)c2ccccc2C1=O)c1ccccc1,11.6 µM (active),–
O=c1c([N+](=O)[O-])cccn1Cc1cccc(Br)c1,2.05 µM (active),–
Cn1nc([N+](=O)[O-])nc1N1CCOCC1,0.326 µM (active),–
CN(Cc1ccccc1)C(=O)c1ccc([N+](=O)[O-])o1,3.65 µM (active),–
O=c1c2c(-c3ccccc3)csc2ncn1/N=C/c1ccc(O)c([N+](=O)[O-])c1,2.9 µM (active),–
CC(NC(=O)Cn1cc(Br)c([N+](=O)[O-])n1)c1ccccc1 (stereo unspecified),0.516 µM (active),–
Cn1c(/C(C#N)=C(\O)c2ccc([N+](=O)[O-])s2)nc2ccccc21,1.16 µM (active),–
CN1CCN(c2ccc(NC(=O)c3ccc([N+](=O)[O-])o3)cc2Cl)CC1,1.3 µM (active),–
CN(C(=O)c1ccc(N2CCCCC2)c([N+](=O)[O-])c1)C1CCS(=O)(=O)C1 (stereo unspecified),4.1 µM (active),–
CN1N/C(=C\c2ccccc2)N=C2C(=O)N(C)C(=O)N=C21,0.259 µM (active),–
O=C(Nc1nc2cc3c(cc2s1)OCCO3)c1ccc([N+](=O)[O-])o1,0.579 µM (active),–
O=C(Nc1ccccn1)c1ccc([N+](=O)[O-])o1,1.63 µM (active),–
COC(=O)[C@@]1(Cc2ccc(OC)cc2)[C@H]2c3cc(C(=O)N4CCCC4)n(CCn4cc([N+](=O)[O-])nc4C)c3C[C@H]2CN1C(=O)c1ccccc1,0.206 µM (active),–

SMILES,Potency,"activity change, negative = killing [%]"
COc1cc2c3c(c1OC)C1(C=CC(=NNC(N)=O)C=C1)CC3N(C(C)=O)CC2 (stereo unspecified),–,8.72
CC(=O)NC(Cc1cccc(C)c1)C(=O)NC1CCN(c2ncccc2[N+](=O)[O-])CC1 (stereo unspecified),4.6 µM (active),–
Cc1cnc(N=Nc2ccccc2)[nH]1,9.18 µM (active),–
CC(=O)CSc1ccc(-c2nc3ccccc3[nH]2)cn1,1.45 µM (active),–
CCc1cccc(N=c2c([N+](=O)[O-])nn(-c3ccc(Cl)cc3)n2O)c1,1.45 µM (active),–
O=c1cc(-c2ccccc2)[nH]c2cc(Cl)ccc12,–,5.31
Cc1csc(NC(=O)c2cn3ccccc3n2)n1,1.63 µM (active),–
CC(C)N1CCc2c(sc(NC(=O)c3cc4cc([N+](=O)[O-])ccc4s3)c2C(N)=O)C1,2.59 µM (active),–
CC(Nc1nc(N2CCN(CCO)CC2)nc2ccccc12)c1ccccc1 (stereo unspecified),1.03 µM (active),–
Cc1ccc(CCN=c2c([N+](=O)[O-])nn(-c3ccccc3)n2O)cc1,7.29 µM (active),–
C[n+]1ccnc2ccccc21,2.59 µM (active),–
O=c1c2c([N+](=O)[O-])cc([N+](=O)[O-])cc2nc2ccccn12,2.59 µM (active),–
Cc1cccc(NC(=O)c2ccc([N+](=O)[O-])s2)c1C,3.26 µM (active),–
COc1ccc2c(c1)[n+](=O)c(C(C)=O)c(C)n2[O-],4.1 µM (active),–
Cn1c(-c2ccc(C(=O)c3ccccc3)s2)nc2ccccc21,3.26 µM (active),–
O=c1c([N+](=O)[O-])cccn1Cc1cccc(Cl)c1,4.6 µM (active),–
Cc1ccnn1CC(=O)N/N=C/c1ccc([N+](=O)[O-])s1,3.65 µM (active),–
Cc1ccc(NC(=O)Cn2cnc([N+](=O)[O-])c2)cc1C,8.18 µM (active),–
O=c1[nH]cnc2ccc([N+](=O)[O-])cc12,1.63 µM (active),–
COC(=O)c1c(NC(=O)c2ccc([N+](=O)[O-])o2)sc2c1CCN(C(C)C)C2,0.818 µM (active),–
COc1ccc(OCC(=O)NNC(=O)C2CCN(c3ncnc4sc(C)c(C)c34)CC2)cc1,–,-39.1
CCn1ncc([N+](=O)[O-])c1C(=O)Nc1nc2cccc(C)c2s1,4.1 µM (active),–

SMILES,Potency,"activity change, negative = killing [%]"
CCNc1nc(NCC)nc(-n2nc(C)cc2C)n1,–,-58.2
O=[N+]([O-])c1nn(-c2ccccc2)[n+]([O-])c1N1CCN(c2ccccc2)CC1,1.3 µM (active),–
COc1ccc(C2CC(c3ccccc3)Nc3ncnn32)cc1 (stereo unspecified),–,-23.7
O=C1S/C(=C\c2ccc(O)c([N+](=O)[O-])c2)C(=O)N1Cc1cccc([N+](=O)[O-])c1,0.818 µM (active),–
COc1ccc2nc3cc(Cl)ccc3c(Nc3ccc(O)c(CN4CCN(C)CC4)c3)c2c1,10.3 µM (active),–
O=C(Nc1ccc(S(=O)(=O)N2CCOCC2)cc1)c1ccc([N+](=O)[O-])o1,1.45 µM (active),–
O=C(NCC(c1ccco1)N1CCCC1)c1ccc(S(=O)(=O)Nc2ccccc2Cl)cc1 (stereo unspecified),–,-15.3
N#Cc1sc(NCc2cccc(Cl)c2)nc1Cl,23.1 µM (active),–
CCOc1ccc(-c2cc(C(=O)N3CCN(c4ccccn4)CC3)c3ccccc3n2)cc1,1.63 µM (active) and 1.45 µM (active) and 3.26 µM (active),–
Cc1c(N=Nc2ccc(O)cc2)c(=O)n(-c2ccccc2)n1C,5.16 µM (active),–
O=[N+]([O-])c1cncc([N+](=O)[O-])c1Nc1cccc(O)c1,3.26 µM (active),–
O=S(=O)(Nc1cc(Sc2cccc3cccnc23)c(O)c2ccccc12)c1ccc(F)cc1,11.6 µM (active),–
Cc1cc(C(=O)COC(=O)c2cccc(NS(C)(=O)=O)c2)c(C)n1CC1CCCO1 (stereo unspecified),4.1 µM (active),–
CNc1nnc(-c2ccc(N(C)C)cc2)s1,3.26 µM (active),–
O=C(COc1cccnc1[N+](=O)[O-])Nc1cccc(S(=O)(=O)N2CCCCC2)c1,3.65 µM (active),–
O=[N+]([O-])c1ccc(/C=N/Nc2nc(-c3ccccc3)c3cc(Br)ccc3n2)o1,0.918 µM (active),–
c1cc(-c2cc3cc(N4CCOCC4)ccc3o2)cs1,2.05 µM (active),–
CN(C)S(=O)(=O)c1ccc(N2CCCC2)c(C(=O)N2CCN(c3ccc([N+](=O)[O-])cc3)CC2)c1,1.83 µM (active),–
Cc1ccc(NC(=O)c2ccc([N+](=O)[O-])o2)cc1S(=O)(=O)N1CCOCC1,0.729 µM (active),–
Cc1nc2ccccn2c1C(=O)N/N=C/c1ccc([N+](=O)[O-])o1,1.83 µM (active),–
